# In PubChem BioAssay AID1053 (University of Pittsburgh Molecular Library Screening Center, 2008):
# Several values for one entry are separate records, joined by “and”; a condition that tells them apart may be missing. Equal values may be shown once. A number with no mark means an inactive call. Activity calls are given as the source filed them. How the calls were made is not given here.
# Target: Serine/threonine-protein kinase PLK1 (Homo sapiens) (UniProt P53350)
# Test: Plk1 polo box domain binding inhibitors, SAR follow-up, biochemical, fluorescence polarization, purchased analogs (AID 1053)
# Conditions: Plk1 PBD fluorescence polarization peptide binding; at 20 µM; stronger effect = higher value
# Chain of Serine/threonine-protein kinase PLK1 (Homo sapiens) (P53350 whole entry, looked up, the tested form may be a part): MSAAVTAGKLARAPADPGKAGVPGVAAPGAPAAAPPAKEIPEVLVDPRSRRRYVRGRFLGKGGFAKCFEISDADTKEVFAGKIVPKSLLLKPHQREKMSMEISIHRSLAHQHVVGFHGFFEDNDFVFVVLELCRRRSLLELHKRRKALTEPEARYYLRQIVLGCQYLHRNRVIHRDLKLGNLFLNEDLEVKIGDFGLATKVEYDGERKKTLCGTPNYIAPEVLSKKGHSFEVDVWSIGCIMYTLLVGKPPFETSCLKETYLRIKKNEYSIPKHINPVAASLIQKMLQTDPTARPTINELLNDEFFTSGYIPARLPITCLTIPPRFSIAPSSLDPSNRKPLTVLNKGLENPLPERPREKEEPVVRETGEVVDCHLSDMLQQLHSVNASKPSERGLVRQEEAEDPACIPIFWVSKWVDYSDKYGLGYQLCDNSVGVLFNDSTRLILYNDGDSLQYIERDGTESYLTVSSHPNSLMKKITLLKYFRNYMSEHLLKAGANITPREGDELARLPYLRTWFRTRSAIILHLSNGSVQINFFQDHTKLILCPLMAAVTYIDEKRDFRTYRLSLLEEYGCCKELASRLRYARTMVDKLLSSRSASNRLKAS
row,Structure (SMILES),inhibition
1,CCn1nc(-c2ccccc2)nc2c(=O)n(C)c(=O)nc1-2,-2.54%
2,CCN(CC)CCOC(=O)c1ccc(N=Cc2c(O)[nH]c(=O)[nH]c2=O)cc1,-148% and -184%
3,CCOC(=O)c1ccc(N=C(c2ccccc2)c2c(O)n(C)c(=O)n(C)c2=O)cc1,-58.1%
4,COc1cc(Br)cc(C=C2C(=O)NC(=O)NC2=O)c1O,-39.8%
5,Cn1c(O)c(C(=O)c2ccccc2Cl)c(=O)n(C)c1=O,-36.4%
6,CCCC(=O)c1c(O)[nH]c(=O)[nH]c1=O,-47.7% and -64.6%
7,Cc1ccc(-c2nc3c(=O)n(C)c(=O)nc-3n(C)n2)cc1,43.1%
8,COc1cc(C=C2C(=O)NC(=O)NC2=O)cc(Cl)c1O,-40.9%
9,Cn1nc(-c2ccccc2)nc2c(=O)n(C)c(=O)nc1-2,31.4%
10,CCn1nc(-c2ccc([N+](=O)[O-])cc2)nc2c(=O)n(C)c(=O)nc1-2,60.6% (active)
11,CCn1nc(-c2ccccc2Cl)nc2c(=O)n(C)c(=O)nc1-2,43.6%
12,O=C1NC(=O)C(=Cc2cccn2-c2ccc([N+](=O)[O-])cc2)C(=O)N1,-40.9%
13,O=C1NC(=O)C(=Cc2c3ccccc3cc3ccccc23)C(=O)N1,-41.5%
